A number with no mark means an inactive call. Records with an inconclusive call do not appear. Entries that show only a call come without a potency. Active and inactive are the calls of the source. Calls follow the shape of the dose curve; as a rule, active = well fitted curve in the direction sought with a large enough effect; inconclusive = small, poorly fitted or top-dose-only effect, or another doubt; inactive = no such curve, though single readings can be large; an effect the other way counts as inactive or inconclusive.
Tests used:
[1] = Cellular Toxicity (caspase-3) Mesangial (AID 660); conditions: mesangial cells, normalized: DMSO 0%, 100 µM tamoxifen 100%; at 91.7 µM (top of the series);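 also: combined caspase 3 and 7 activity read by Caspase-Glo luminescence; cells exposed to compound for 16 h before the caspase read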
Summary of the method: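 AC50 values come from Hill-equation fits of caspase 3/7 activation, measured as Caspase-Glo luminescence in human glomerular mesangial cells exposed to compound for 16 h at 37 °C; 100% set by 100 uM tamoxifen.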

[2] = Cellular Toxicity (caspase-3) SK-N-SH (AID 661)
Summary of the method: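 Apoptosis readout in SK-N-SH neuroblastoma: Caspase-Glo 3/7 luminescence following 16 hr treatment in complete culture medium. Normalization used DMSO and 10 uM staurosporine controls.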

[3] = Cellular Toxicity (caspase-3) H-4-II-E (AID 663); conditions: H-4-II-E rat hepatoma, scaled: DMSO 0%, 100 µM tamoxifen 100%; at 92.2 µM (top of the series)
Summary of the method: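 H-4-II-E rat hepatoma, 1500 cells/well, 5 hr settle at 37 °C; compound 16 hr, 37 °C, complete medium; Caspase-Glo 3/7, 20 min RT; luminescence. DMSO = 0%, 100 uM tamoxifen = 100%; Hill-equation AC50.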

[4] = Cellular Toxicity (caspase-3) Hek293 (AID 664); conditions: HEK293 caspase-3 activation, DMSO = 0%, 100 µM tamoxifen = 100%; at 92.2 µM (top of the series);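 also: cells exposed to compound for 16 h at 37 °C before readout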
Summary of the method: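 Apoptosis readout: Caspase-Glo 3/7 signal in human HEK293 cells following 16-hour compound incubation. Responses scaled between DMSO baseline and 100 uM tamoxifen.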

[5] = Cellular Toxicity (caspase-3) N2a (AID 665);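 also: compound exposure lasted 16 h at 37 °C before readout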
Summary of the method: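 Concentration-response qHTS: compound-induced caspase-3/7 luminescence in N2a cells (16 h, 37 °C), relative to DMSO and 10 uM staurosporine controls; AC50 obtained using the standard Hill equation.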

[6] = Cellular Toxicity (caspase-3) NIH 3T3 (AID 666)
Summary of the method: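 Activity: caspase-3/7 induction, NIH 3T3 cells, 16 hr treatment at 37°C, luminescent Caspase-Glo detection; AC50 via Hill equation.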

[7] = Cellular Toxicity (caspase-3) Renal Proximal Tubule (AID 667); conditions: Potency: caspase-3 activation;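 also: cells exposed to compound for 16 hours at 37 °C before detection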
Summary of the method: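 Luminescent caspase 3/7 signal from peptide-aminoluciferin cleavage measures apoptosis in freshly isolated rat kidney proximal tubule cells after 16 h compound exposure. Concentration-response data are normalized to DMSO and 10 uM staurosporine, and AC50 values come from Hill equation fits.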

[8] = molecular target: Cytochrome P450 3A4 (Homo sapiens) (UniProt P08684); assay: qHTS Assay for Inhibitors and Substrates of Cytochrome P450 3A4 (AID 884); also: nearly all actives have a fitted effect of over 50% in size
Summary of the method: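 Luminescent readout of luciferin produced by CYP3A4 (20 nM) dealkylation of Luciferin-PPXE, 25 uM (its KM). NADPH-driven reaction ran 60 min at RT after 10 min compound preincubation; data scaled to 57 uM ketoconazole as 100% inhibition.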

[9] = MultiTox-Fluor Cytotoxicity Assay - LYMP1-001 - Dead Cells (AID 946)
Summary of the method: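 In this qHTS, 15 uM tetraoctylammonium bromide defined 100% and DMSO defined basal activity. Lymphoblastoid cells (LYMP1-001, 2500 per well) received compound for 16 hr at 37 C before a fluorogenic dead-cell substrate readout at 485/520 nm.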

[10] = MultiTox-Fluor Cytotoxicity Assay - LYMP1-001 - Live Cells (AID 947)
[11] = Cell Viability - LYMP1-002 - Assay at 16 hr (AID 948)
Summary of the method: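 LYMP1-002 human lymphoblastoid cells, 2500/well; 5 hr 37 C; cpd 16 hr 37 C; CellTiter-Glo 30 min RT; luminescence (ATP). Concentration-response, Hill-fit AC50. Pos ctrl tetraoctylammonium bromide.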

[12] = MultiTox-Fluor Cytotoxicity Assay - LYMP1-002 - Live Cells (AID 955)
Summary of the method: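 In this qHTS viability format, lymphoblastoid cells (LYMP1-002, human) received compound for 16 hr at 37 C. Fluorogenic GF-AFC cleavage by viable cells was detected at 405/510 nm after 1 h at room temperature.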

[13] = MultiTox-Fluor Cytotoxicity Assay - LYMP1-002 - Dead Cells (AID 960); also: nearly all actives have a fitted effect of over 60% in size
Summary of the method: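 Concentration-dependent increases in membrane-leaked protease activity are quantified in LYMP1-002 cells after 16 hr treatment; values are normalized against DMSO and tetraoctylammonium bromide (15 uM) controls and AC50 derived by Hill modeling.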

[14] = MultiTox-Fluor Cytotoxicity Assay - LYMP1-003 - Dead Cells (AID 961); also: nearly all actives have a fitted effect of over 70% in size
Summary of the method: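 Acute toxicity is scored as increased dead-cell protease activity in human lymphoblastoid LYMP1-003 cells after 16 h compound exposure in complete culture medium. Activity is normalized to DMSO basal and 15 uM tetraoctylammonium bromide as full response.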

[15] = MultiTox-Fluor Cytotoxicity Assay - LYMP1-003 - Live Cells (AID 962);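 also: cytotoxic hits lower the live-cell protease signal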
Summary of the method: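 Human lymphoblastoid line LYMP1-003 in complete culture medium, treated 16 hr with titrated compounds. Viable cells quantified via cell-permeant GF-AFC substrate fluorescence; AC50 derived by Hill fitting.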

[16] = Cell Viability - LYMP1-003 - Assay at 24 hr (AID 963)
Summary of the method: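 The lymphoblastoid line was treated with titrated compounds for 24 hours, and viable cell number estimated from luciferase-based ATP luminescence.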

[17] = Cell Viability - LYMP1-003 - Assay at 40 hr (AID 964); also: nearly all actives have a fitted effect of over 60% in size
Summary of the method: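 Acute toxicity is scored as a concentration-dependent loss of intracellular ATP in LYMP1-003 cells (2500/well, complete medium) after 40 hr at 37 C, measured by CellTiter-Glo luminescence; AC50 values derive from standard Hill modelling.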

[18] = Cell Viability - LYMP2-004 (AID 966); also: nearly all actives have a fitted effect of over 65% in size; also: potency is read from the fitted curve at half-maximal effect
Summary of the method: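 Viable-cell number estimated from ATP luminescence (CellTiter-Glo) in 2500 human lymphoblastoid cells/well after 24 hr at 37 C with compound. AC50 fitted to the standard Hill equation.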

[19] = Cell Viability - LYMP2-001 (AID 921); also: nearly all actives have a fitted effect of over 70% in size
Summary of the method: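 CellTiter-Glo luminescence (intracellular ATP) after 24 hr compound exposure at 37 C, 2500 lymphoblastoid cells/well in complete medium. AC50 fitted with standard Hill equation; tetraoctylammonium bromide positive control.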

[20] = Cell Viability - LYMP2-003 (AID 965);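 also: cells exposed to compounds for 24 h before reading; nearly all actives have a fitted effect of over 50% in size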; also: potency is read from the fitted curve at half-maximal effect
Summary of the method: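 CellTiter-Glo luminescence (cellular ATP) after 24 h compound exposure at 37 C in complete medium; 2500 cells/well, 5 h settling beforehand. Concentration-response fitted to standard Hill equation for AC50. Tetraoctylammonium bromide served as positive control.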

Chain of Cytochrome P450 3A4 (Homo sapiens) (P08684 whole entry, looked up): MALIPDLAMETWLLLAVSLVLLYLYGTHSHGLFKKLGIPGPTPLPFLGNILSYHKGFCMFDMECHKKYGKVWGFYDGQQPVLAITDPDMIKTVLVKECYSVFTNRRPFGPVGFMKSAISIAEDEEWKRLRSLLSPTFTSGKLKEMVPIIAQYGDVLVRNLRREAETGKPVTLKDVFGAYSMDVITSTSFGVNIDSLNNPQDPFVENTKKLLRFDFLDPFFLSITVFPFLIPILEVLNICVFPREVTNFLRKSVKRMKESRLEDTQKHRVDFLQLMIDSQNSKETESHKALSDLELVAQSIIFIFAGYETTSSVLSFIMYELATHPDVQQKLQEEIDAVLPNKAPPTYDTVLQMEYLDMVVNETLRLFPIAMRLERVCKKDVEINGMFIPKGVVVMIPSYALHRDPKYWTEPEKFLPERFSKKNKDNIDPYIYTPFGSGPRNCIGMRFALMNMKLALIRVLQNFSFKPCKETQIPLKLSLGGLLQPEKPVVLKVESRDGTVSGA

Row | Compound | caspase-3 activation [1] [%] | outcome [2] | caspase-3 activation [3] [%] | caspase-3 activation [4] [%] | outcome [5] | outcome [6] | Potency [7] | Potency [8] | outcome [9] | outcome [10] | outcome [11] | outcome [12] | outcome [13] | Potency [14] | Potency [15] | Potency [16] | Potency [17] | Potency [18] | Potency [19] | Potency [20]
1 | C=Cc1ccc(C=C)cc1 | -0.657 | inactive | -0.942 | 0.511 | inactive | inactive | inactive | inactive | inactive | inactive | inactive | inactive | inactive | inactive | inactive | inactive | inactive | inactive | – | –
2 | Cc1ccc(S(=O)(=O)NC2CCCCC2)cc1 | 0.471 | inactive | -0.0757 | 2.22 | inactive | inactive | inactive | – | inactive | inactive | inactive | inactive | inactive | inactive | inactive | inactive | inactive | inactive | inactive | inactive
3 | Oc1cccc(Nc2ccccc2)c1 | -0.245 | inactive | -0.0797 | -0.23 | inactive | inactive | inactive | – | inactive | inactive | inactive | inactive | inactive | – | inactive | inactive | inactive | inactive | inactive | inactive
4 | Cc1cc(C)cc(N)c1 | -0.679 | inactive | -0.0763 | -0.185 | inactive | inactive | inactive | – | inactive | – | inactive | inactive | inactive | inactive | inactive | inactive | inactive | inactive | inactive | inactive
5 | O=Cc1ccc(C(=O)O)cc1 | 0.146 | inactive | -0.315 | -1.79 | inactive | inactive | inactive | inactive | inactive | inactive | inactive | inactive | – | inactive | inactive | inactive | inactive | inactive | – | inactive
6 | O=Nc1ccc(NO)cc1 | 0.317 | inactive | 1.96 | 11.4 | inactive | inactive | inactive | inactive | inactive | – | inactive | inactive | inactive | inactive | – | inactive | inactive | 50.1 µM (active) | – | 50.1 µM (active)
7 | Nc1cccc(N)c1 | 0.868 | inactive | 0.606 | -1.72 | inactive | inactive | inactive | – | inactive | inactive | inactive | inactive | inactive | – | inactive | inactive | inactive | inactive | inactive | inactive
8 | CCNc1cc(O)ccc1C | 0.47 | inactive | 1.36 | 0.389 | inactive | inactive | inactive | – | inactive | – | inactive | inactive | inactive | inactive | inactive | inactive | inactive | – | inactive | inactive
9 | OC/C(Br)=C(\Br)CO | 0.44 | inactive | -0.67 | 0.816 | inactive | inactive | inactive | – | inactive | inactive | inactive | inactive | inactive | inactive | inactive | inactive | inactive | inactive | inactive | inactive
10 | CCC(C)=O | -0.0673 | inactive | 0.152 | -2.5 | inactive | inactive | inactive | – | inactive | inactive | inactive | inactive | inactive | – | inactive | inactive | inactive | inactive | inactive | inactive
11 | c1ccc2c(c1)ccc1ncccc12 | -0.196 | inactive | 0.297 | 1.59 | inactive | inactive | inactive | – | inactive | inactive | inactive | inactive | – | inactive | inactive | inactive | inactive | inactive | inactive | inactive
12 | CCOc1cc(OCC)c(C(C)=O)cc1OCC | -0.248 | inactive | 0.345 | -0.553 | inactive | inactive | inactive | – | inactive | inactive | inactive | inactive | – | inactive | inactive | inactive | inactive | inactive | inactive | inactive
13 | OC1CCCC1 | -0.56 | inactive | 0.647 | -1.06 | inactive | inactive | inactive | – | inactive | inactive | inactive | inactive | – | inactive | inactive | inactive | inactive | inactive | inactive | inactive
14 | Cc1cccc2sc(N)nc12 | -0.691 | inactive | -0.522 | 1.8 | inactive | inactive | inactive | inactive | inactive | inactive | inactive | inactive | inactive | – | inactive | inactive | inactive | inactive | – | inactive
15 | COc1ccccc1[N+](=O)[O-] | -1.05 | inactive | 0.0394 | -0.651 | inactive | inactive | inactive | inactive | inactive | – | inactive | inactive | inactive | inactive | inactive | inactive | inactive | inactive | – | inactive

From PubChem BioAssay (NCATS)
